Bioassay records deposited in PubChem BioAssay by National Center for Advancing Translational Sciences (NCATS).
PI5P4Ka inh = inhibitors of human PI5P4K alpha. PI5P4Kalpha enzyme, ADP-Glo luminescence, 60 min; stronger effect = lower value. 330,000 tested, 1.2% active. max response, %. P48426; active = max response of -50% or lower; inconclusive = between -30% and -50%; inactive = -30% or higher; also: value at the top dose of about 77 µM; % is scaled to controls: 0 for no effect and ±100 for the full control effect
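PI5P4Kalpha ADP-Glo assay; 5 microM ATP final; 60 min RT reaction; HEPES pH 7.4/EGTA/CHAPS, 5% DMSO; controls lacking substrate or enzyme; luminescent end-point.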
HP1b binding inh = HP1-beta chromodomain-methylated histone interaction inhibition. P83916. AlphaScreen HP1-beta / biotin-H3K9me3 peptide binding. Potency, µM (highest dose often 114 µM), for the others: top-dose activity change, negative = inhibition, hits mostly inhibitors. 390,000 tested, 0.56% active; also: potency is read from the fitted curve at half-maximal effect; nearly all actives have a fitted effect of over 70% in size
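Compound inhibition of the preformed complex between 50 nM HP1-beta and 50 nM biotinylated H3K9me3 peptide was read by AlphaScreen. Buffer was PBS pH 7.4 with 0.01% Tween-20. Incubations ran 30 min at room temperature, with 10 ug/mL donor/acceptor beads.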
BAZ2B inh = BAZ2B (human) inhibition | Q9UIF8 | AlphaScreen BAZ2B-H3K14Ac peptide displacement | Potency, µM (titrated, usually from 114 µM), without a hit: top-dose activity change, negative = inhibition, hits mostly inhibitors | 360,000 tested, 4.4% active; also: potency is read from the fitted curve at half-maximal effect; % is scaled to controls: 0 for no effect and ±100 for the full control effect; nearly all actives have a fitted effect of over 60% in size
Target sequence (Q9UIF8 whole entry, looked up): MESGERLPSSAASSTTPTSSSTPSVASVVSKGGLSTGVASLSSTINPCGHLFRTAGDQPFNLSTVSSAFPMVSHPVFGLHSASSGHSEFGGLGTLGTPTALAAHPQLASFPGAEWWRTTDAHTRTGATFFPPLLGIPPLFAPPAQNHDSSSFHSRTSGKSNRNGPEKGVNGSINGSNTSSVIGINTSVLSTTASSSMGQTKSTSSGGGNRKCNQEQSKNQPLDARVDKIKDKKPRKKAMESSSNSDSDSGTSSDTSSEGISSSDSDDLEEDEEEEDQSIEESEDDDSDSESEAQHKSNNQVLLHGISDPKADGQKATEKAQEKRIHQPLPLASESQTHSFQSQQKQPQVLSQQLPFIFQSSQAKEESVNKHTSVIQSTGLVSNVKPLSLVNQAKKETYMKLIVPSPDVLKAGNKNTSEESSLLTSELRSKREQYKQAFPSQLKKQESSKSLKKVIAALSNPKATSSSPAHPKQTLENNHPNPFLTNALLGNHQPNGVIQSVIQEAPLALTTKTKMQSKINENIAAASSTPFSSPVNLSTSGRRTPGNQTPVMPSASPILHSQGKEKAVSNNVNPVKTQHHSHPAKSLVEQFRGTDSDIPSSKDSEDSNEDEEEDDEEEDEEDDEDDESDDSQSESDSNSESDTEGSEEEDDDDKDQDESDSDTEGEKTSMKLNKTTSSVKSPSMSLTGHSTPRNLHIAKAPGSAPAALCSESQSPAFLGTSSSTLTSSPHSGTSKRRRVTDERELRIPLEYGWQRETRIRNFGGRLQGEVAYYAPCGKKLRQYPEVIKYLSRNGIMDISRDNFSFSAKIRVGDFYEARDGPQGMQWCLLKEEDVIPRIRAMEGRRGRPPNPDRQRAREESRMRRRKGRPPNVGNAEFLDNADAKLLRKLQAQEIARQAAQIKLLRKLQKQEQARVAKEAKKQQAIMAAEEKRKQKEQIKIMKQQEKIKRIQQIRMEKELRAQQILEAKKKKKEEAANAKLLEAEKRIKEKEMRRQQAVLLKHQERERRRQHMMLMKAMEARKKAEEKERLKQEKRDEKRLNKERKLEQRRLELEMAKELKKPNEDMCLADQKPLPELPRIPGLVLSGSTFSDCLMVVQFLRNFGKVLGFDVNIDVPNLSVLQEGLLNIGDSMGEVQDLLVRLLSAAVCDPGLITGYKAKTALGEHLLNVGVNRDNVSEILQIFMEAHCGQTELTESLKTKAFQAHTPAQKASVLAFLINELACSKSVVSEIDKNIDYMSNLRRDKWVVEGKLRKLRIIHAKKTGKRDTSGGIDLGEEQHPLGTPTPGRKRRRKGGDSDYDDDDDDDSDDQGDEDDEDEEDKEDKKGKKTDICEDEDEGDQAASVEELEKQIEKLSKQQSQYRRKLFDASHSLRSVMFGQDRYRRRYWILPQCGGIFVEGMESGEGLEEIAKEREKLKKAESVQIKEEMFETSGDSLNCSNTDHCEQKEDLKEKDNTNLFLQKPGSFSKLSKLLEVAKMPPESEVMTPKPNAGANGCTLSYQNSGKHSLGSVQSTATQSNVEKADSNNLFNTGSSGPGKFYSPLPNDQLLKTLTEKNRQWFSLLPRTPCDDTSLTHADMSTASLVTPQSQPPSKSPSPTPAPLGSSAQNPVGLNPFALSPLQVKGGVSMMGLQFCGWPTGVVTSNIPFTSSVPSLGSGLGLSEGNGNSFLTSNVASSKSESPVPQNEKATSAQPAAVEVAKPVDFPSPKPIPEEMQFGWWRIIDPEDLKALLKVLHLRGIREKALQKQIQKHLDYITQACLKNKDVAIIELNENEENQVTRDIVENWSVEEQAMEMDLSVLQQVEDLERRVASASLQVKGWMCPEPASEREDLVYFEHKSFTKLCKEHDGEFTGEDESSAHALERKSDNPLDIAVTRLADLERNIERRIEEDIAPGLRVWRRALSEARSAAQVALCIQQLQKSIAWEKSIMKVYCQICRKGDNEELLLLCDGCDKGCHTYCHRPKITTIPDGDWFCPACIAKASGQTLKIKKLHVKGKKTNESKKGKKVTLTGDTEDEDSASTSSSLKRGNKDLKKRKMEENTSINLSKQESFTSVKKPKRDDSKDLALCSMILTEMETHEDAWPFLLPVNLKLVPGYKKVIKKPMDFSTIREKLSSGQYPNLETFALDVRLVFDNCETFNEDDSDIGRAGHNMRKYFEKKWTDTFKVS
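Inhibition is scored as reduced AlphaScreen emission. The BAZ2B/b-H3(5-23)K14Ac complex (50 nM each) in PBS pH 7.4, 0.01% Tween-20 meets compound (up to 110 uM) for 30 min at RT before bead addition.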
G9a block = inhibitors of human histone lysine methyltransferase G9a; Q96KQ7; G9a H3K9 monomethylation, AlphaScreen, 2 h; Potency, µM (top dose mostly 102 µM), without a hit: top-dose activity, negative = inhibition, actives largely listed as inhibitors; 350,000 tested, 8.8% active; also: potency is read from the fitted curve at half-maximal effect; % is scaled to controls: 0 for no effect and ±100 for the full control effect; nearly all actives have a fitted effect of over 75% in size
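AlphaScreen read-out: biotin-H3K9 peptide (500 nM) methylation by 20 nM enzyme with 20 uM SAM, 2 h at room temperature after 15 min compound preincubation; anti-monomethyl H3K9 antibody plus donor/acceptor beads, 10 min dark.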
PLK1 PBD inh = inhibitors of human PLK1 polo-box domain binding | P53350 | Plk1 PBD binding of FITC phosphopeptide, fluorescence polarization | Potency, µM, without a hit: max response, negative = inhibition, actives largely listed as inhibitors | 360,000 tested, 2.8% active | AID 720504; also: potency is read from the fitted curve at half-maximal effect; series mostly up to about 57 µM; % is scaled to controls: 0 for no effect and ±100 for the full control effect; nearly all actives have a fitted effect of over 65% in size
JMJD2A Tudor = JMJD2A Tudor domain (human) inhibition; Potency, µM (series often up to 114 µM), for the others: top-dose activity change, negative = inhibition, most hits filed as inhibitors; 390,000 tested, 4.4% active; AlphaScreen JMJD2A-Tudor / H3K4me3 peptide binding; also: potency is read from the fitted curve at half-maximal effect; % is scaled to controls: 0 for no effect and ±100 for the full control effect; nearly all actives have a fitted effect of over 50% in size
An asterisk follows results filed as active; ? = inconclusive; · = not tested or not shown; ! = not active in a repeat; [ ] = dose if it differs, or a comment. Compounds with a hit are over-represented: about 12% of the library has one in this group of screens. Unless noted, calls follow the shape of the dose curve; as a rule, active = well fitted curve in the direction sought with a large enough effect; inconclusive = small, poorly fitted or top-dose-only effect, or another doubt; inactive = no such curve, though single readings can be large; an effect the other way counts as inactive or inconclusive.

SMILES	PI5P4Ka inh	HP1b binding inh	BAZ2B inh	G9a block	PLK1 PBD inh	JMJD2A Tudor
Cc1ccc2c(NC(=O)c3ccco3)cccc2n1	-7	39%	-12%	50µM*	-7%	-23%
Cn1c(C(=O)NCc2ccc(F)cc2)cc2cc(S(=O)(=O)N3CCCCC3)ccc21	·	29%[57 µM]	0%	5%[59 µM]	·	-25%
CCC1CCCCN1S(=O)(=O)c1ccc(N2CCCCS2(=O)=O)cc1 (configuration not stated)	·	13%	-10%	10%[59 µM]	·	-8%
Cc1cccc(OCC(=O)NCc2ccc3c(c2)CCN3C(=O)c2ccc(Cl)cc2)c1	·	30%	1%	-4%[59 µM]	·	-16%
CCOc1ccc(CCNC(=O)c2cnc3sc(N4CCCCC4)nn3c2=O)cc1	·	22%	2%	-2%[59 µM]	·	5%
COc1ccc(N2CC(O)=C(c3n(C)c4ccccc4[n+]3C)C2=N)cc1	-19	-1%	10%	-47%	27µM*	-13%[11.4 µM]
CCN(CC(=O)Nc1c(F)cccc1F)C(=O)CNC(=O)c1ccc(C)s1	1	32%	-6%	74%	6%	-1%
CC(=O)Nc1ccc(OC(=O)c2ccccc2OC(C)=O)cc1	·	·	·	-4%[12.7 µM]	·	·
O=C1CC(Sc2nnc(-c3ccccc3)o2)C(=O)N1c1ccccc1 (configuration not stated)	·	3%	10%	?	?	-8%
COc1c(C)cc(S(=O)(=O)NCc2ccccn2)c(C)c1C	-6	31%	4%	-14%[0.501 µM]	10%	25µM*
Cc1noc2ncnc(N3CCN(c4ccccc4F)CC3)c12	·	31%	10%[57.1 µM]	-1%[59 µM]	·	-5%
COc1ccc(Cn2nnnc2C(C(C)C)N2CCN(c3ccccc3OC)CC2)cc1 (configuration not stated)	14	26%	-13%	-37%[12.7 µM]	-1%	-19%
O=C(CSc1nc2ccccc2nc1Cc1ccc(Cl)cc1)N1CCCc2ccccc21	·	27%[57 µM]	9%	9%[59 µM]	·	-14%
Fc1cccc(NCc2ccoc2)c1	·	39%	-7%	40µM*	-19%	-35%
COc1ccccc1CNC(=O)c1ccc(-c2ccccc2Cl)o1	3	66%	?	28µM*	-12%	-3%
CC1(C)CC(=O)C(Sc2ccccc2C(=O)O)=C(O)C1	-16	9%	-8%	?	-18%	25µM*
COC(=O)c1ccc(NC(=O)c2nc(S(=O)(=O)Cc3cccc(C)c3)ncc2Cl)cc1	-8	14%[57 µM]	-17%	2%	?	-22%
COc1ccc(/C=N\NC(=O)c2cc(O)c(O)c(O)c2)cc1CN1CCN(c2ccc(F)cc2)CC1	-25	?	35µM*	7.1µM*	?	56µM*
O=C(Nc1ccc2c(c1)OCO2)c1ccccn1	-23	?	?	1.6µM*	-10%	4.5µM*
CC(=O)Nc1ccc(NC(=O)c2nc(S(=O)(=O)Cc3cccc(C)c3)ncc2Cl)cc1	-6	-4%[57 µM]	-22%	45µM*	13µM*	-25%
CCc1n[nH]c(=S)n1/N=C/c1ccccn1	-7	?	50µM*	5%[0.501 µM]	-11%	7.9µM*
COC(=O)c1ccc(C2/C(=C(/O)c3ccc4c(c3)CC(C)O4)C(=O)C(=O)N2Cc2cccnc2)cc1 (configuration not stated)	-1	56%	-8%[57.1 µM]	71µM*	-12%	?
Cc1ccc(NC(=O)c2ccc3oc(=O)c(S(=O)(=O)c4ccccc4)cc3c2)cc1C	·	9%	-10%	-3%[59 µM]	·	-13%
CN1/C(=C/C(=S)NC(=O)C2(C)CC2(Cl)Cl)C(C)(C)c2ccccc21 (configuration not stated)	-1	18µM*	20µM*	?	-1%	35µM*
COc1ccc2c(CNCc3cccs3)c(C(=O)O)n(Cc3ccc(C)cc3)c2c1	·	12%	?	-11%[59 µM]	·	-22%
SMILES	PI5P4Ka inh	HP1b binding inh	BAZ2B inh	G9a block	PLK1 PBD inh	JMJD2A Tudor
CC(=O)N1N=C(c2ccco2)CC1c1cccs1 (configuration not stated)	·	22%	14%	?	-5%	-13%
O=C(NCC1COc2ccccc2O1)c1ccc(F)c(S(=O)(=O)N2CCOCC2)c1 (configuration not stated)	3	23%	7%	-29%	-2%	-15%
CCOC(=O)c1ccc(NC(=O)c2cccc(S(=O)(=O)N3CCN(C(C)=O)CC3)c2)cc1	2	9%	-1%	1%	-8%	-3%
CCOc1ccc(-n2c(O)cc(=O)[nH]c2=O)cc1	-12	17%	11%	71µM*	-21%	0%
Cc1ccc(SCC2=NN(c3nc(C)cc(C)n3)C(=O)C2)cc1	-17	10%	2%	24%[59 µM]	-27%	-27%
CN1CCN(c2ccccc2/C=C2/C(=O)Nc3ccccc32)CC1	2	19%	-37%	50µM*	-7%	-29%
O=[N+]([O-])c1cccc(/C=N/n2c(-c3cccnc3)n[nH]c2=S)c1	-25	?	-37%	1.8µM*	-21%	4µM*
O=C(O)c1cc2n(n1)CCN(Cc1ccccc1Cl)C2=O	-3	30%	?	50µM*	-1%	-4%[11.4 µM]
Cc1cn(CC(=O)N(C)Cc2ccco2)c(=O)[nH]c1=O	3	30%	·	·	-8%	-15%
O=C(COC(=O)[C@@H]1CC(O)CN1S(=O)(=O)c1ccc([N+](=O)[O-])cc1)NC12CC3CC(CC(C3)C1)C2 (some centres not stated)	-2	13%	-6%	20µM*	1%	-8%
COc1ccc(NC(=O)N/C=C/c2ccc(Cl)cc2)cc1	0	-3%	-26%	20µM*	-11%	-22%
C/C(CCc1oc2ccccc2c1-c1ccc(C)o1)=N/O	19	-28%	?	?	-17%	56µM*
Cc1c(Cl)cccc1NC(=O)C(C)N(c1ccccc1)S(C)(=O)=O (configuration not stated)	·	11%	6%	-28%[59 µM]	·	-18%
C/C(=N/NS(=O)(=O)c1cccc([N+](=O)[O-])c1)c1ccc2c(c1)OCO2	-2	20%	-38%	32µM*	-25%	-5%
CC1CN(C2CCN(S(=O)(=O)c3ccc(F)cc3)CC2)CC(C)O1 (configuration not stated)	-4	?	32µM*	10µM*	-3%	2.8µM*
NC(=O)COc1ccc(/C=C2\C(=O)ON=C2c2ccccc2)cc1	?	13%	-18%	16%[12.7 µM]	2.1µM*	-2%
COC(=O)c1[nH]c(C)c(/C(O)=C2\C(=O)C(=O)N(CCN3CCOCC3)C2c2ccc(C)o2)c1C (configuration not stated)	-7	9%	-19%	45µM*	-10%	?
CC(C)(C)C(=O)NC(=S)Nc1ccc(S(=O)(=O)Nc2nccs2)cc1	0	18%	-31%	50µM*	-17%	-27%
